Test results as given in PubChem BioAssay AID1566 (Sanford-Burnham Center for Chemical Genomics, 2009).
Hit rate of the full screen: of about 290,000 compounds, about 1,800 (0.62%) were called active. For the sample, actives were picked, then their nearest neighbours and some compounds at random. Unmarked numbers belong to inactive results. Cut-off read from the data, not from the text of the source: active = inhibition above about 50%; inactive = the rest.

assay: inhibition of NOD2-driven NF-kB reporter – cell-based, luminescence, uHTS, HEK293 (AID 1566); conditions: HEK293 NOD2/NF-kB luciferase reporter, at 4 µM, hits give high values

SMILES	inhibition
COc1ccc(-c2noc(-c3ccoc3C)n2)cc1	-47.8%
COc1ccc(C(O)(C(C)C)C(CN2CCOCC2)c2ccccc2)cc1 (centres undefined)	8.6%
Cc1cc(=O)n2nc(N3CCC(C(=O)N4CCN(c5ccccc5)CC4)CC3)sc2n1	-8.2%
O=C(Nc1ccc(N2CCCCC2)cc1)c1cccnc1Cl	-2.2%
COc1ccc(S(=O)(=O)N(CC(=O)N2CCN(C)CC2)c2ccc(C)cc2)cc1Br	-9.5%
CC(C)NC(=O)NC(=O)COC(=O)C1(C)CC1(Cl)Cl (centres undefined)	-8.2%
C#CCOc1ccc(/C=C2/C(=O)NN(c3ccc(F)cc3)C2=O)cc1OC	9.7%
O=C(CCC(=O)N1CCc2ccccc21)Nc1ccccc1	12.5%
N=C(N)SCc1cn(-c2ccccc2)nc1-c1ccc(Br)cc1	8.8%
O=C(CNc1ccccc1)N/N=C/c1c(O)ccc2ccccc12	19.3%
CSc1nc(Oc2ccc3ccccc3c2)c2ccccc2n1	-0.5%
Nc1nonc1C(=O)N/N=C/c1ccc(Br)o1	4.7%
Cc1cccc(C2(c3cccc(C)c3)CC2C(=O)Nc2ccc([N+](=O)[O-])cc2O)c1 (centres undefined)	48.8%
Cc1csc2c(N3CCN(C(=O)Nc4ccc(OC(F)(F)F)cc4)CC3)ncnc12	10.4%
Oc1c(Br)cc(Br)cc1CNc1nccs1	57% (active)
O=C(COC(=O)/C(=C/c1cccs1)c1cccs1)NC(c1ccccc1)c1ccccc1	-12.9%
Cc1nc2ccccc2c2oc(C(=O)NCc3ccc4c(c3)OCO4)cc12	45.9%
CCCCOCC(O)CN1CCN(C(C)=O)CC1 (centres undefined)	10.9%
O=C(COc1cccc(Cl)c1)Nc1nc(-c2ccc(S(=O)(=O)N3CCOCC3)cc2)cs1	-0.1%
Fc1ccc2c(Cl)c(-c3nnc(-c4cccs4)o3)sc2c1	-112%

SMILES	inhibition
CN=c1scc(-c2ccccc2F)n1/N=C/c1ccc(O)c(O)c1O	18.1%
COc1ccc(-c2noc(CN3CCOCC3)n2)cc1OC	-8.7%
CNC(=O)NNC(=O)c1csc(-c2ccc(C(F)(F)F)cc2Cl)n1	14.2%
CC(C)CC(N)c1cn([C@@H](CCC(=O)O)C(=O)N2CCNCC2)nn1 (some centres undefined)	-7.7%
Cc1nc(SCC(=O)N2CCCc3ccccc32)c2oc3ccccc3c2n1	-6.5%
CC(=O)c1c(C)[nH]c(C(=O)Nc2nc(-c3ccc(Cl)cc3)cs2)c1C	31.2%
CCOC(=O)C1=NN(c2ccccc2)C2C(=O)N(c3ccccc3OC)C(=O)C12 (centres undefined)	21.2%
COc1ccc(-c2nc(CSCC(=O)NCc3ccco3)c(C)o2)cc1	-2%
Nc1cc(=O)[nH]c(SCC(=O)Nc2cccc([N+](=O)[O-])c2)n1	0.5%
CCCS(=O)(=O)c1nc(S(=O)(=O)c2ccc(C)cc2)c(N2CCN(CC)CC2)s1	-12.7%
COc1cc(OC)c(OC)cc1/C=C1\CCC(C2CCCC2)C1=O (centres undefined)	27%
Cc1cccc(NC(=O)COC(=O)C2C3CC4OC(=O)C2C4C3)c1C (centres undefined)	-27.4%
CCC(=O)NC(c1ccc(C)cc1)c1ccc2cccnc2c1O (centres undefined)	70% (active)
CC(=O)N1N=C(c2ccco2)CC1c1cccs1 (centres undefined)	-8.2%
O=C(CCSCc1cccc(Cl)c1)NCCC1=CCCCC1	12.1%
COc1cc2c(cc1OC)C(COc1ccc([N+](=O)[O-])cc1)N(C(C)=O)CC2 (centres undefined)	60.6% (active)
CCOc1ccc(S(=O)(=O)Nc2ccc(C(=O)NCC(c3ccccc3)N(C)C)cc2)cc1 (centres undefined)	7.3%
O=[N+]([O-])c1ccc(C2OCCO2)cc1CS(=O)(=O)c1ccccc1	-3.4%
CCn1cc(CNC(=O)c2ccc3nc(Cc4ccc(OC)cc4)oc3c2)cn1	54.1% (active)
O=C(CSCCO)Nc1ccc(C2CCCCC2)cc1	-8.8%

SMILES	inhibition
O=C(Nc1ccc(Cl)cc1C(F)(F)F)c1ccccc1Cl	3.5%
Cc1ccc(C(=O)N/C(=C\c2ccc(-c3ccccc3[N+](=O)[O-])o2)C(=O)NCCCN2CCOCC2)cc1	38.2%
CCN(CC)C(=O)c1ccc2c(=O)n(Cc3cccc(Br)c3)c(=S)[nH]c2c1	58.7% (active)
Cc1cc(=O)[nH]c(SCc2ccc(Cl)cc2Cl)n1	4.6%
CNC(=S)N1CCN(c2nc(-c3ccc(Cl)cc3)cs2)CC1	11.2%
CCCC(=O)N(CCN1CCOCC1)c1nc2c(C)ccc(C)c2s1	10.7%
Cc1cc(/C=N/Nc2ccc([N+](=O)[O-])cn2)c(C)n1-c1ccccc1	8.4%
CCOC(=O)N1CCN(Cc2cc(Cl)c3cccnc3c2O)CC1	11.2%
Cc1ccc(C(=O)NC(=S)NNS(=O)(=O)c2ccc(C)cc2)cc1	7.8%
Cc1ccccc1-n1c(C)cc(/C=N/Nc2ccc([N+](=O)[O-])cn2)c1C	-29.9%
COc1ccc(CNc2ncnc3c2[nH]c2ccccc23)cc1	23.3%
O=C(Nc1cc(Cl)ccc1O)c1cc2n(n1)C(C(F)(F)F)CC(c1ccc3c(c1)OCO3)N2 (centres undefined)	53.1% (active)
Cc1ccccc1OCC(=O)Nc1ccc(C(=O)Nc2ccccc2C(=O)O)cc1	33.3%
Cc1[nH]c2ccccc2c1-c1nc2ccccc2[nH]c1=O	4.1%
CC(=O)Nc1cccc(NC(=O)CSc2nnc(NC(=O)C3CC3)s2)c1	2.1%
Cc1c(NP(=O)(Oc2ccccc2F)Oc2ccccc2F)c(=O)n(-c2ccccc2)n1C	7.9%
Cc1ccc(-n2c(C)nc3ncnc(-c4ccccc4)c32)cc1	17.9%
CCc1c(C)nc2c(C)cccc2c1SCCC#N	12.6%
NC(=O)C1CCN(C(=O)C2CCC(=O)N(C3CCCCCC3)C2)CC1 (centres undefined)	-3.9%
